Screening data from PubChem BioAssay.
Sampled rows, rich in hits. Any-hit rate of the full collection: about 1.1%.
HTR5A inv ctr: inverse agonist of human HTR5A in OPRM1-OPRD1 counter-screen; P47898; HTR5A cell line, luminescence, inverse agonism; inhibition, % at 9.3 µM; 340,000 compounds, 0.083% hits; AID 504634; in the data active = inhibition mostly above about 23%, no sharp cut-off; inactive = mostly below about 18%;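 also: 0% = cells with DMSO and 100% = no-cell wells with DMSO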
Target sequence (P47898 whole entry, looked up): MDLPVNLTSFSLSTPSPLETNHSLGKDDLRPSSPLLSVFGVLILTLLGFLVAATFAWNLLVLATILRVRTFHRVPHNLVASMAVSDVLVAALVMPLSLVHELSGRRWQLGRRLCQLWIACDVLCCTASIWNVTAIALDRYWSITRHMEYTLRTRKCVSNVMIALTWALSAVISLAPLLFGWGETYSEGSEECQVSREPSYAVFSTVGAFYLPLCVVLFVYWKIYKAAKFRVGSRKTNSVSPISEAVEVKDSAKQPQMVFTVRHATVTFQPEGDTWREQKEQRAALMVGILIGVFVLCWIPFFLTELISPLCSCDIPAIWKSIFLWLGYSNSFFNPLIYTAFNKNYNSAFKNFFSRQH
OPRM1-OPRD1 ag: agonists of human mu-delta opioid receptor heterodimerization. activation, % at 9.3 µM. P35372+P41143. 340,000 compounds, 0.3% hits. AID 504326. cells, OPRM1-OPRD1 heterodimerization, luminescence; in the data active = activation above about 18%;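 also: 0% = vehicle-treated cells and 100% = reference agonist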
HTR5A ag: HTR5A agonism, opioid heterodimer counter-screen; P47898; HTR5A agonist assay, luminescence, cell-based; activation, % at 9.3 µM; 340,000 compounds, 0.61% hits; AID 504692; in the data active = activation mostly above about 9.5%, no sharp cut-off; inactive = mostly below about 7.6%;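 also: 0% = cells with vehicle only and 100% = reference agonist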
OPRM1-OPRD1 inv: inverse agonist of human OPRM1-OPRD1 heterodimerization | P35372+P41143 | cell-based MOR-DOR heterodimer luminescence, inverse agonism | inhibition, % at 9.3 µM | 340,000 compounds, 0.21% hits | AID 504357; in the data active = inhibition above about 22%, passing the limit was not always enough;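 also: 0% = cells with DMSO and 100% = wells without cells with DMSO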
MOR-DOR inv conf: confirmation of human OPRM1-OPRD1 heterodimerization inverse agonists. inhibition, % at 9.3 µM. AID 504900. cells expressing OPRM1/OPRD1 heterodimer, luminescence. shares compounds with OPRM1-OPRD1 inv. 580 compounds, 20% hits; in the data active = inhibition above about 32%;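 also: 0% = cells with DMSO and 100% = wells lacking cells with DMSO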
HTR5A inv count: inverse agonist of human HTR5A in OPRM1-OPRD1 counter-screen | shares compounds with OPRM1-OPRD1 inv | HTR5A-expressing cells, luminescence, inverse agonism | inhibition, % at 9.3 µM | 580 tested, under 10 active | AID 504914; call rule not given here;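 also: 0% = cells with DMSO and 100% = no-cell wells with DMSO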
* hit, by the source's call; i = inactive; · = no result given.

SMILES | HTR5A inv ctr | OPRM1-OPRD1 ag | HTR5A ag | OPRM1-OPRD1 inv | MOR-DOR inv conf | HTR5A inv count
CN(C)C(CNC(=O)CNC(=O)c1ccc(Br)cc1)c1ccccc1 (stereo not given) | 0 | 1 | 0 | -7 | · | ·
CNS(=O)(=O)c1cccc(C(=O)OCC(=O)c2cc3ccccc3o2)c1 | 37* | -17 | -15 | 77* | -282 | 6
[O-]/[N+](=C\c1ccccc1)[C@@H]1CCCC[C@@H]1/[N+]([O-])=C/c1ccccc1 | 3 | -9 | 4 | 37* | 18 | 4
Cc1cc(C)nc(-n2nc(C)c(C3(O)C(=O)Nc4ccccc43)c2N)n1 (stereo not given) | 11 | -4 | -4 | 23* | -15 | -4
C=CCSc1cc(C)nc2c(-c3ccc(Cl)cc3)c(C)nn12 | 38 | -5 | 0 | 28* | -52 | -2
COc1ccc(C2N=C(c3ccccc3)C(C)(C)N2O)cc1 (stereo not given) | -23 | -8 | -1 | 43* | 12 | 0
O=C(COC(=O)c1ccccc1)c1ccc(S(=O)(=O)N2CCCCC2)cc1 | -10 | -7 | -3 | 46* | 32* | 2
CC1CC(C)CN(CC(=O)N2CCCc3c2c(=O)oc2ccc(OCc4ccccc4)cc32)C1 (stereo not given) | -2 | 5 | 7 | -28 | · | ·
CC(C)[C@H](NC(=O)c1ccccc1)C(=O)OCC(=O)c1ccc(S(=O)(=O)N2CCCCC2)cc1 | 1 | -5 | -1 | 30* | -27 | -6
Cc1ccc(Cl)c2c1NC(=O)C2(O)CC(=O)c1ccccc1O (stereo not given) | 27 | -15 | -4 | 80* | 75* | -9
ON(Cc1c(F)cccc1Cl)Cc1c(F)cccc1Cl | 2 | -7 | -4 | 35* | 70* | 9
CC(C(=O)OCC(=O)N1CCCCC1)N1C(=O)c2ccccc2C1=O (stereo not given) | 15 | -4 | -6 | 15 | · | ·
CCCN1CCC(=NNc2ccc(C(=O)O)cc2)CC1 | 26 | -8 | -1 | 37* | -24 | -143
O=C(CCOc1ccccc1)OCC(=O)c1cc2ccccc2o1 | 10 | -9 | -4 | 37* | -14 | 28
COC(=O)c1ccc(Cn2ccc(=O)[nH]c2=O)cc1 | 0 | -3 | 0 | 14 | · | ·
CSCCC(NC(=O)c1ccc(Cl)cc1Cl)C(=O)NCc1ccncc1 (stereo not given) | -1 | -1 | 0 | 6 | · | ·
CC(=O)N(/N=C1\Sc2ccccc2C1=O)c1ccccc1 | 28 | -8 | -6 | 34* | -58 | -14
Fc1ccccc1COc1ccc(Br)cc1CNCc1cccnc1 | 11 | 0 | -3 | 1 | · | ·
COc1ccccc1NC(=O)CCC(=O)OCC(=O)c1ccc(C)c([N+](=O)[O-])c1 | 5 | -10 | 6 | 53* | -410 | -104
COc1ccc(CNS(=O)(=O)CCNC(=O)c2cccc(OC)c2)cc1 | 1 | -2 | 0 | 12 | · | ·
CC(C)[C@H](NC(=O)c1ccc([N+](=O)[O-])cc1Cl)C(=O)N1CCN(C/C=C/c2ccccc2)CC1 | 2 | 5 | -1 | -23 | · | ·
COc1ccc(-n2c(SCCNCCO)nc3sc4c(c3c2=O)CCCC4)cc1 | 3 | -2 | -1 | 10 | · | ·
CC(C(=O)OCC(=O)c1cccc([N+](=O)[O-])c1)N1C(=O)C2C3C=CC(C3)C2C1=O (stereo not given) | 19 | -9 | -7 | 48* | i | -16
O=C(N/N=C/c1ccc(OC(F)F)cc1OC(F)F)c1cccc(S(=O)(=O)N2CCOCC2)c1 | 18 | -1 | 3 | 5 | · | ·
COc1ccc(-c2cc(C3CCN(c4cc(Cl)nc(N)n4)CC3)[nH]n2)cc1 | -11 | 0 | 5 | 0 | · | ·
SMILES | HTR5A inv ctr | OPRM1-OPRD1 ag | HTR5A ag | OPRM1-OPRD1 inv | MOR-DOR inv conf | HTR5A inv count
Cn1c(=O)c2c(ncn2CC(COCc2ccc(Cl)cc2)OCc2ccc(Cl)cc2)n(C)c1=O (stereo not given) | -6 | -1 | 2 | 5 | · | ·
Cc1ccc(NC(=O)C(C)OC(=O)c2n[nH]c3ccccc23)cc1 (stereo not given) | -11 | -2 | -2 | 9 | · | ·
CCCCC(=O)NC(=S)Nc1ccccc1C(=O)Nc1ccccc1 | 10 | -6 | -2 | 30* | 8 | 2
Cc1ccccc1N1CCN(C2CCCN(C(=O)CCC(=O)N(C)C)C2)CC1 (stereo not given) | -2 | -1 | 1 | 5 | · | ·
CC(=O)Nc1ccc(Br)cc1C(=O)C(=O)O | 11 | -7 | -5 | 36* | -13 | -37
COc1cc(C(C)=O)ccc1OCc1cn(CC(=O)c2ccc(O)cc2)nn1 | 9 | -7 | -2 | 32* | i | -25
CCOc1ccc2c(c1)/C(=N/N1C(=O)c3ccccc3C1=O)C(=O)N2 | 19 | -7 | -7 | 42* | -7 | 7
O=C1c2ccccc2-c2nnc(-c3ccc(F)cc3)cc21 | 4 | -16 | -1 | 81* | 21 | 2
Cn1c(-c2ccc(F)cc2)cnc1NCc1ccccc1F | -18 | -7 | 0 | 38* | -10 | -5
CC(=O)C1=C(c2ccccc2)N(C(C)=O)n2c(C)nnc2S1 | 5 | -17 | -2 | 86* | 16 | 12
Cc1nc2nc(C)c(NS(=O)(=O)c3ccc(Cl)cc3)c(=O)n2[nH]1 | -23 | -4 | 8 | 21 | · | ·
COc1cccc(-n2cnc(=O)c3cccnc32)c1 | -7 | 0 | -8 | -1 | · | ·
O=C1Cc2cccc3cccc1c23 | -8 | -5 | -3 | 30* | 12 | -17
Oc1[nH]c2ccccc2c1/C=N/N1CCCCC1 | 9 | -6 | -3 | 37* | 27 | -15
Cc1cc(C)nc(-n2nc(C)c(C3(O)C(=O)Nc4ccc(F)cc43)c2N)n1 (stereo not given) | 17 | -14 | -10 | 62* | 53* | 8
COCc1ccc(CN2CCCC(C(=O)Nc3ccccc3-c3ccc(OC)cc3)C2)o1 (stereo not given) | 24 | -1 | -2 | 6 | · | ·
CCCCNC(=O)C1CCC(CNS(=O)(=O)c2ccc(C)cc2)CC1 (stereo not given) | 10 | -1 | 2 | 8 | · | ·
CCOC(=O)c1ccc(CC(=O)c2oc3cc(O)ccc3c2C)o1 | -9 | -6 | -1 | 34* | 28 | -2
O=C(COc1ccccc1)OCC(=O)c1ccc(S(=O)(=O)N2CCCCC2)cc1 | 6 | -19 | -2 | 80* | -27 | -135
S=C(NCc1ccncc1)Nc1cccc(Cl)c1 | -3 | 0 | 3 | 0 | · | ·
CCOc1ccc(C2C(C(=O)OC)=CN(C(C)c3ccccc3)C=C2C(=O)OC)cc1 (stereo not given) | 3 | -1 | -1 | 3 | · | ·
COc1ccc(CC(=O)OCC(=O)c2ccc(S(=O)(=O)N3CCCCC3)cc2)cc1 | 29 | -13 | -11 | 50* | 13 | 8
O=C(COC(=O)c1cc(Cl)nc(Cl)c1)NC1CCCCCC1 | 1 | 0 | -3 | -1 | · | ·
O=C(COC(=O)C1=NNC(=O)CC1)NCCc1ccccc1 | 19 | 0 | -6 | 2 | · | ·
